Compound activity deposited in PubChem by National Center for Advancing Translational Sciences (NCATS).
Shown are actives, neighbours in structure and some others; about 19% of the full set was active somewhere.
TDP1 cell CPT – DT40-hTDP1 cell growth loss with CPT | chicken DT40 Tdp1-/-;hTDP1 cells + 20 nM CPT, ATP luminescence, 48 h | Potency, µM (top dose mostly 46.2 µM), for inactives: at the highest dose activity change, negative = growth inhibition, most hits filed as inhibitors | 420,000 compounds, 12% hits | AID 686979; note: potency is the fitted concentration of half-maximal effect; nearly all actives have a fitted effect of over 55% in size
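Cell growth measured by CellTiter-Glo luminescence after a minimum 48 h, 37 C compound exposure with 20 nM CPT in Tdp1-knockout DT40 cells stably expressing hTDP1, seeded 400/well; qHTS titration format.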
IL-1B inflam inh – blocks inflammasome-driven IL-1 beta release. 360,000 compounds, 4.7% hits. AID 743279. activity change, % at 57.5 µM. THP-1 LPS/ATP IL-1B secretion, AlphaLISA, 16 h; stronger effect = lower value; in the data active = activity change below about -50%; inconclusive = mostly about -30% to -49%
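THP-1 cells pretreated 1 hr with compounds (up to 57.5 uM final), then stimulated with LPS (250 ng/mL final) plus ATP (1.25 mM final); secreted IL-1B measured by AlphaLISA after 16 hr, decreased signal indicating inhibition.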
uPA generation – cell surface uPA generation inhibition; 330,000 compounds, 0.31% hits; cell surface uPA generation assay, qHTS; Potency, µM (series often up to 38.3 µM), for the others: at the top dose activity change, negative = inhibition, hits mostly inhibitors; AID 540303; active = well fitted inhibition curve with a large enough effect; inconclusive = small, poorly fitted or top-dose-only effect; inactive = no such curve, though single readings can be large or run the other way; tested in mouse RAW 264.7 cells; note: potency is the fitted concentration of half-maximal effect; nearly all actives have a fitted effect of over 55% in size
HT1080-NT tox – kills 2HG-producing HT-1080-NT fibrosarcoma cells | HT-1080-NT fibrosarcoma viability, CellTiter-Glo ATP luminescence, 48 h | Potency, µM (doses to about 46.1 µM), for the others: at the top dose activity, negative = less viability, hits mostly cytotoxic | 360,000 compounds, 1.6% hits | AID 686970;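 note: NT is the 2HG producing partner of a matched IDH1 knockdown line; potency is the fitted concentration of half-maximal effect; 0% = DMSO-treated cells and -100% = media-only wells without cells; nearly all actives have a fitted effect of over 55% in size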
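Fibrosarcoma NT cells, 750 per well in 5% FBS RPMI, were exposed to compound for 48 hours. Viability: CellTiter-Glo luminescence.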
TDP1 cell noCPT – qHTS for Inhibitors of human tyrosyl-DNA phosphodiesterase 1 (TDP1): qHTS in cells in absence of CPT; DT40 Tdp1-/- hTDP1 cells, no CPT, ATP luminescence, 48 h; Potency, µM (series often up to 46.2 µM), for inactives: at the highest dose activity change, negative = growth inhibition, usual class: inhibitors; 420,000 compounds, 15% hits; AID 686978, 2013; note: potency is the fitted concentration of half-maximal effect; nearly all actives have a fitted effect of over 55% in size
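Growth kinetics read by CellTiter-Glo luminescence after ≥48 hr at 37 °C. Cells: DT40 Tdp1-/- stably carrying human TDP1, 400 per well, compound exposure in the absence of CPT (DMSO vehicle).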
HT1080 IDH1KD tx – toxicity to HT-1080 IDH1 knockdown cells (counter line). HT-1080 IDH1 knockdown viability, ATP luminescence, 48 h. Potency, µM (titrated, usually from 46.1 µM), for inactives: at the top dose activity, negative = toxicity, most hits filed as cytotoxic. 360,000 compounds, 2% hits;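 note: potency is the fitted concentration of half-maximal effect; 0% = DMSO wells and -100% = cell-free medium wells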
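IDH1KD HT-1080 cells, 750/well, RPMI + 5% FBS; compound pinned after 2 h settling; 48 h, 37 °C; CellTiter-Glo luminescence; % activity normalised to DMSO and no-cell wells; curves fitted, classed by r2 and efficacy.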
The depositor's hits bear a star; ? = inconclusive; . = not tested or not shown; [ ] = dose if it differs, or a comment. Unless noted, calls come from the whole dose curve; as a rule, active = well fitted curve in the direction sought with a large enough effect; inconclusive = small, poorly fitted or top-dose-only effect, or another doubt; inactive = no such curve, though single readings can be large; an effect the other way counts as inactive or inconclusive. Unless noted, % is set by controls: 0 for no effect and ±100 for the full control effect.

SMILES	TDP1 cell CPT	IL-1B inflam inh	uPA generation	HT1080-NT tox	TDP1 cell noCPT	HT1080 IDH1KD tx
CC(=O)c1c(NC(=O)c2ccccc2)[nH]c(-c2ccccc2)nc1=S	?	43.3	-2.1%	-6.0%	23.1µM*	18.9%
CC(C)(C)S(=O)(=O)N1C[C@@H]2C(=CC[C@H]3C(=O)N(c4ccccc4)C(=O)[C@@H]23)[C@@H]1CCO	-25.5%	-2.2	1.8%	-3.1%	-24.7%	-3.3%
COc1ccc(NC(=O)c2cc3nc(-c4ccccc4)cc(-c4ccccc4)n3n2)c(OC)c1	11.2µM*	-15.2	0.2%	16.7%	10µM*	18.2%
CC(=O)c1ccc(Nc2nc(CN)cs2)cc1	?	8.1	.	7.1%	?	4.6%
COc1ccccc1CCCNC(=O)C1CCC(=O)N(CCCN2CCCC2=O)C1 (stereo not drawn)	2.8%	16.5	-4.8%	15.2%	32.7%	9.5%
COc1ccc(C(=O)NCCn2cc(SCc3cc(C)ccc3C)c3ccccc32)cc1	13µM*	.	.	.	?	.
COc1cccc(-c2cc(C(F)(F)F)nc(-n3cc(C)cn3)n2)c1	14.6µM*	?	-0.1%	19.5%	16.4µM*	5.5%
COc1ccc(N=Nc2c(N)n[nH]c2N)cc1	11.4%	-52.8*	-6.0%	15.1%	-2.8%	10.6%
COc1ccc(CCNC(=O)Nc2nc(C(N)Cc3ccccc3)cs2)cc1OC (stereo not drawn)	?	?	.	?	20.6µM*	?
O=C(O)C1c2ccccc2Cc2ccccc21	-4.3%	18.0	.	-1.2%	1.6%	-6.9%
O=C(N/N=C/c1ccncc1)c1nc(-c2ccccc2)n2c1CCCCC2	7.31µM*	?	-1.0%	2.0%	7.31µM*	-4.6%
CCCCn1nnnc1C(c1cc2ccccc2o1)N1CCCCC1 (stereo not drawn)	?	-8.2	.	3.0%	?	-28.1%
O=C(NCCC1CCCCN1S(=O)(=O)c1cccs1)C(=O)Nc1ccccc1 (stereo not drawn)	16.4µM*	?	-2.5%	-4.4%	23.1µM*	-15.9%
Cc1onc(-c2ccccc2)c1C(=O)Nc1ccccc1NC(=O)c1c(-c2ccccc2)noc1C	14.6µM*	-9.8	0.0%	19.1%	18.4µM*	21.1%
Cc1ccccc1-c1cc(N(C)Cc2ccco2)ncn1	?	.	.	.	-8.2%	.
COc1ccc(CNC(=O)C2CC(C)=C(C)CC2C(=O)O)cc1 (stereo not drawn)	9.2µM*	16.5	.	2.8%	9.2µM*	8.0%
CC(NCC(=O)Nc1ccccc1C(=O)NC1CC1)c1cccs1 (stereo not drawn)	-2.8%	5.4	-0.8%	22.3%	-18.0%	14.3%
CCN(CC)S(=O)(=O)c1ccc2c(c1)N(CC(=O)Nc1c(C)cccc1C)C(=O)CO2	2.3%	.	.	.	-3.2%	.
CCS(=O)(=O)Nc1cccc(-c2nc3cccnc3s2)c1	-9.9%	18.1	4.1%	8.8%	?	7.6%
Nc1n[nH]c(N)c1N=Nc1ccccc1	10.9%	-66.4*	1.0%	15.1%	2.4%	2.9%
CC(=O)N=c1scc(-c2ccccc2)n1-c1cccc(O)c1	?	18.8	-5.1%	-29.8%	16.4µM*	?
COc1ccccc1CCNC(=O)CSc1nc(=O)[nH]c2c1CCC2	7.7%	8.5	4.2%	4.9%	-7.9%	5.1%
CCOc1cccc(C(=O)Nc2ccc(N3CCCC3)cc2)c1	-18.7%	-29.2	-7.4%	-6.8%	16.4µM*	-24.0%
O=C(CC1OC(=O)c2ccccc21)Nc1cc(S(=O)(=O)N2CCOCC2)ccc1OCC(F)(F)F (stereo not drawn)	?	-10.1	0.0%	6.6%	-11.8%	-1.7%
C[C@H](CO)N1C[C@H](C)[C@@H](CN(C)Cc2ccccc2)OCc2cnnn2CCCC1=O	-0.5%	-12.0	.	1.5%	30.3%	0.8%
SMILES	TDP1 cell CPT	IL-1B inflam inh	uPA generation	HT1080-NT tox	TDP1 cell noCPT	HT1080 IDH1KD tx
COC(=O)c1ccc(OC)c(Cn2c(=O)n(-c3cccc(Cl)c3)c(=O)c3c2c2cc(C)ccc2n3C)c1	-12.8%	.	.	.	0.7%	.
N#C/C(=C/c1ccc(N2CCOCC2)o1)c1ccc(Cl)cc1	?	-77.7*	-29.3%	6.31µM*	14.6µM*	3.55µM*
CC(=O)Nc1cc2c(cc1[N+](=O)[O-])-c1ccc(F)cc1C2	?	-81.2*	3.1%	-5.7%	8.3%	-13.1%
Cn1c(=O)[nH]c(=O)c2c1nc(SCC(=O)Nc1ccccc1)n2Cc1ccccc1	23.1µM*	-15.0	10.7%	-0.5%	18.4µM*	0.1%
COc1cc(OC)cc(-c2nc3nc(C)c(CCC(=O)Nc4ccc(C)c(C)c4)c(C)n3n2)c1	11.3%	.	.	.	-2.3%	.
O=C(c1cnccn1)N1CCC2(CCN(Cc3nccs3)CC2)CC1	7.2%	.	.	.	-0.7%	.
CC1(C(=O)O)CCN1C(=O)COc1ccc(Cl)cc1 (stereo not drawn)	4.4%	0.5	.	21.4%	1.4%	10.4%
Cc1cc(C)cc(NC(=O)COC(=O)COc2ccc(N(C)S(=O)(=O)c3cccs3)cc2)c1	6.5%	3.1	-2.1%	-0.1%	-1.7%	6.3%
CCN(Cc1ccccc1)Cc1c(O)ccc2oc(C)c(C(=O)Nc3ccccc3C)c12	13µM*	.	.	.	13µM*	.
COCCNC(=O)C1(C)CCCN(C(=O)c2ccc(C(=O)OC)cc2)C1 (stereo not drawn)	0.4%	24.9	.	0.5%	-1.7%	17.9%
O=C(N/N=C/c1ccc(F)cc1)c1cc(-c2ccco2)nc2ccccc12	11.6µM*	27.6	-7.3%	?	13µM*	16.4µM*
Cc1ccc(OCCN2CCN(C(=O)CCC(=O)Nc3nnc(C(C)C)s3)CC2)cc1	?	-19.3	-4.2%	-10.8%	23.1µM*	-9.1%
COc1ccc(-n2c(=O)c(-c3cn(C)c4ccccc34)nc3cnc(N4CCOCC4)nc32)cc1	-4.0%	.	.	.	12.3%	.
CCN1C/C(=C\c2cccc([N+](=O)[O-])c2)C(=O)/C(=C/c2cccc([N+](=O)[O-])c2)C1	0.651µM*	-103.7*	-24.2%	4.11µM*	0.92µM*	2.31µM*
COc1ccc2[nH]cc(CCNC(=O)Nc3cc(C)cc(C)c3)c2c1	-3.8%	.	.	.	-2.8%	.
CSCCC(c1nnnn1C1CCCCC1)N1CCN(C/C=C/c2ccccc2)CC1 (stereo not drawn)	?	-29.0	.	?	20.6µM*	?
